# GalR3 antag: antagonists of human GalR3 | 360,000 compounds, 0.44% hits | O60755 | AID 651719 | HEK293 GalR3-CNG cAMP membrane potential fluorescence; galR3 body fused to GalR1 C-terminus | inhibition, % at 3 µM;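 active means inhibition above the screen-wide average plus 3 SD, cut at about 13% in these data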;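 further: forskolin and galanin both at EC90 stimulate the cells; cAMP rise reported by CNG channel membrane potential dye signal; 0% = forskolin plus galanin with DMSO and 100% = forskolin alone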
# GAA850 FXN act: frataxin GAA850 promoter activation; HEK293 lucGAA850 FXN promoter luciferase reporter, 24 h; percent of 10 µM SAHA response; activation, % at 6 µM; 360,000 compounds, 0.56% hits; AID 540364;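 active means activation above the average of all compounds screened plus 3 SD, cutoff fixed separately per campaign, cut at about 7.5% in these data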;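 further: 0% = DMSO wells and 100% = 10 µM SAHA wells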
# SMARCA2 act: increases SMARCA2 function in MMTV reporter cells | MG213 cells, MMTV-luciferase reporter, dexamethasone, overnight | activation, % at 9.1 µM | 370,000 compounds, 1% hits; in the data active means activation above about 7.8%;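 further: 0% = vehicle wells and 100% = reference activator wells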
# Gli-Sufu antag: antagonists of Gli-Sufu signaling; Sufu-KO-LIGHT fibroblasts, Gli luciferase reporter luminescence; inhibition, % at 5 µM; AID 588413; 340,000 compounds, 0.74% hits;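 active means inhibition above about 55%, limit read from the data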;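 further: 0% = DMSO-treated cells and 100% = wells with medium but no cells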
# NR2F2 inh: blocks human COUP-TFII nuclear receptor | HEK293T NGFI-A luciferase reporter, luminescence | inhibition, % at 8.6 µM | 370,000 compounds, 0.7% hits;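 active means inhibition above a per-plate cutoff, mean inhibition of test wells between control levels plus 3 SD, cut at about 38% in these data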;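 further: cells cotransfected with COUP-TFII expression vector driving the NGFI-A reporter; 0% = median of COUP-TF2 test wells and 100% = reporter-only cells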
# Target sequence (P24468 whole entry, looked up): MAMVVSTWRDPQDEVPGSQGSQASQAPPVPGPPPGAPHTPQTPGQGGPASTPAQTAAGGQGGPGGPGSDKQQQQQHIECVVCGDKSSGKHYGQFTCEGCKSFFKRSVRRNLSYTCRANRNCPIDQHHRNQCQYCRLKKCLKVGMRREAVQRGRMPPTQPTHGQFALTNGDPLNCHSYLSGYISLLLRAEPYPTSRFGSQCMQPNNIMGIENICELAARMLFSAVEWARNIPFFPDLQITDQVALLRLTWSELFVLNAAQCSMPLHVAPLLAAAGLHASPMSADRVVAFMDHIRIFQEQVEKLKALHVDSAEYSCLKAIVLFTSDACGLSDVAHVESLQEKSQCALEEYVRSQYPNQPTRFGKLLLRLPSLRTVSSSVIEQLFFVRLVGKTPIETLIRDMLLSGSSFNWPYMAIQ
# H9c2 protect: modulators protecting cardiomyocytes from myocardial damage; H9c2 cardiomyocytes, H2O2 injury protection, ATPLite, 2 h; 360,000 compounds, 0.63% hits; protection from H2O2 cell death, % at 20 µM;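 active means compounds giving at least 50% protection of heart cells from peroxide-induced death in the single-dose screen, raw or plate-pattern-corrected value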;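 further: 0% = DMSO wells with peroxide and 100% = DMSO wells without peroxide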
# VP16 Luc counter: VP16 inhibition counter-screen for COUP-TFII; shares compounds with NR2F2 inh; HEK293 Gal4-VP16 luciferase reporter, luminescence; inhibition, % at 8.5 µM; 2,500 compounds, 25% hits; in the data active means inhibition above about 13%
# COUP-TFII conf: COUP-TFII (NR2F2) inhibition, confirmation assay | shares compounds with NR2F2 inh | HEK293 NGFI-A luciferase reporter, luminescence | inhibition, % at 8.5 µM | 2,500 compounds, 45% hits | AID 687008;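 active means mean inhibition over three repeats above a set limit taken from the earlier primary screen, cut at about 38% in these data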;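 further: 100% = cells given the luciferase reporter alone without the COUP-TF2 vector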
# * hit, by the source's call; . = not tested or not shown. In the library only some 3.4% were active in any assay of this set; here they are far more common.
SMILES,GalR3 antag,GAA850 FXN act,SMARCA2 act,Gli-Sufu antag,NR2F2 inh,H9c2 protect,VP16 Luc counter,COUP-TFII conf
CC1(C(=O)NCc2cccnc2)Cc2c(-c3cccc(C(F)(F)F)c3)ccnc2O1 (centres undefined),-3,-1,-5,.,39*,-3,-8,7
Cc1cc(C)n2c(Nc3ccc4c(c3)OCCO4)c(-c3cc4ccccc4o3)nc2n1,-3,.,-4,.,51*,.,-26,-16
Cc1ccccc1CN1[C@@H](C)[C@H](c2ccccc2)Oc2cccc(N3CCCC(C)C3)c2S1(=O)=O (some centres undefined),0,.,-5,.,-6,.,.,.
Cc1ccc(S(=O)(=O)N2CCCC2c2cccc3[nH]cc(C)c23)cc1 (centres undefined),.,.,-1,.,10,.,.,.
O=C(Cn1ccc2ccccc2c1=O)NCC1COc2ccccc2O1 (centres undefined),8,-1,2,5,-14,2,.,.
COC(=O)c1ccc2nc(Nc3nc4ccc(F)cc4s3)sc2c1,-4,-7,-5,-29,52*,-16,-10,58*
O=C(/C=C/c1ccco1)Nc1nnc(-c2ccco2)s1,-6,-1,3,-32,8,13,.,.
COC(=O)[C@H](Cc1ccccc1)NC(=O)/C=C/[C@H]1O[C@@H](n2ccc(=O)[nH]c2=O)[C@H](O)[C@@H]1O,-7,.,-2,.,9,6,.,.
C#CCN1CC(N(C)CCOC(=O)c2cc3ccccc3[nH]2)CS1(=O)=O (centres undefined),.,.,-1,.,1,.,.,.
Cc1cccc(Oc2cc(NC(=O)c3ccccc3)cc([N+](=O)[O-])c2)c1,-9,-1,-5,23,50*,-28,-6,26
CC(=O)C1=CCC(c2cccc(Cl)c2)N(S(=O)(=O)c2ccc(C)cc2)C1 (centres undefined),-6,.,-1,.,1,-2,.,.
O=c1c2ccccc2sc2ccc(C#CC3(O)CCCCC3)cc12,-6,-15,-8,83*,96*,-31,90*,105*
O=C(CSc1nc2ncccc2[nH]1)N1CCOCC1,.,.,-1,.,0,.,.,.
CCN1C(=O)[C@H]2[C@@H](c3ccc(C)cc3)N3C(=O)N(c4cccc(Cl)c4)C(=O)[C@@]3(Cc3ccccc3)[C@H]2C1=O,-1,-2,0,1,1,1,.,.
O=C(CNc1cccc(S(=O)(=O)N2CCCC2)c1)Nc1ccc(C(F)(F)F)cc1,-5,-1,-4,33,40*,-19,6,29
Cc1nc2ccccc2n1CC(O)COc1ccc(Br)cc1 (centres undefined),-7,1,-3,32,28,-18,.,.
COc1ccc(NC(=O)C2CCN(S(=O)(=O)c3ccc(N4CCCC4=O)cc3)CC2)c(OC)c1,-7,-2,-3,39,3,-5,.,.
Cc1ccc(NCC(=O)Nc2cccc(F)c2)cc1S(=O)(=O)N1CCCCCC1,-3,-3,-5,-3,46*,-14,-4,7
O=C(Cn1cc(COC(=O)c2c3ccccc3cc3ccccc23)nn1)c1ccc(O)cc1,5,.,-2,.,-16,.,.,.
CN(C)c1ccc(NC(=S)c2ccccn2)cc1,-3,-12,1,51,42*,-24,8,38*
CC(=O)Nc1ccc(SCC(=O)c2cc(C)n(-c3ccccc3F)c2C)cc1,-11,-12,-12,41,67*,-20,35*,64*
O=C(NC(=S)Nc1ccc2c(c1)OCCO2)c1ccccc1F,-4,4,3,-100,-35,-21,.,.
O=c1[nH]c(N2CCN(Cc3ccccc3)CC2)nc2c1CCC2,9,2,-4,6,7,4,.,.
O=c1c2cc3cccnc3nc2ncn1CCc1c[nH]c2ccccc12,.,.,-6,.,44*,.,-4,3
O=C(c1cc(Cl)cc(Cl)c1)N1CC[C@H]2[C@H](CCCN2Cc2cc(F)cc(F)c2)C1,.,.,-2,.,18,.,.,.
CC1CC(C)C(=NNC(N)=O)C(C(O)CC2CCC(=O)NC2=O)C1 (centres undefined),0,-11,-8,7,82*,4,-12,20

# Bioassay records (PubChem)
